According to article PMC5700166:

Legend:
Experiment in all cases: protein-binding microarray (PBM); PBM: ~300 nM protein, 6 mM HEPES pH 7.8, 80 mM KCl, 0.5 mM EDTA, 0.5 mM EGTA, 6% glycerol, 35 ng/ul poly-dIdC, 1% milk, 1 h, room temperature; Ap Aiptasia and Nv Nematostella (sea anemones) / Co Capsaspora / Aq Amphimedon (sponge) / Dm Drosophila / Hu human; RHD is the Rel homology domain; high values mean tight binding
Details in all cases: dsDNA, one strand shown
GST-Ap-NF-kB RHD = target: T1, GST-Ap-NF-kB RHD (Exaiptasia pallida (Aiptasia), UniProt A0A913YAJ5 2-422)
T1 sequence: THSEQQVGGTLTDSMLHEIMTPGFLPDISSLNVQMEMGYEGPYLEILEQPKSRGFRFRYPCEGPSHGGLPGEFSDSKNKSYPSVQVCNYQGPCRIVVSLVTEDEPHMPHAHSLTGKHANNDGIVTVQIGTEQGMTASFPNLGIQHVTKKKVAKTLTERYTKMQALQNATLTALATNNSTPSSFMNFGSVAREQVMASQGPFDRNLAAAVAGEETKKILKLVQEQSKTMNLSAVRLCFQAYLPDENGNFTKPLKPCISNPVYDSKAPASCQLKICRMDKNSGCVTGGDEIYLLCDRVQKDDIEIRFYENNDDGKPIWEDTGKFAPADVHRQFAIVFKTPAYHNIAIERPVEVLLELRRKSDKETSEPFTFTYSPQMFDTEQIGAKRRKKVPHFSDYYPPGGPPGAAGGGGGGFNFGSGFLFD

[1] = target: T2, GST-Nv-NF-kB (Cys allele) (Nematostella vectensis, UniProt E5G601 2-411)
T2 sequence: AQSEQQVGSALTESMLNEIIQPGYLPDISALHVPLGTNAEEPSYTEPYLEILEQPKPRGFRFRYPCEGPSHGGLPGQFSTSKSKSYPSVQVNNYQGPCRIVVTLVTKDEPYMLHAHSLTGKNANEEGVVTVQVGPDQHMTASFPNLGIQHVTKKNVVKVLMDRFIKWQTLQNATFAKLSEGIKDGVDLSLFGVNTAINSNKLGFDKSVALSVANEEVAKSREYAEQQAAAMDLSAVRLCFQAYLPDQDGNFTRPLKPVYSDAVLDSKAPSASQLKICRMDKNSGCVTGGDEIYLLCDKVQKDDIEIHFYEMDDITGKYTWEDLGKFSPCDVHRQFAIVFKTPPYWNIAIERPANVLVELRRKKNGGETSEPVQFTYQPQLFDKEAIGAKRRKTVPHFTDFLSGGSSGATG

GST-Co-NF-kB = target: T3, GST-Co-NF-kB (Capsaspora owczarzaki, UniProt F1ARL5 200-546)
T3 sequence: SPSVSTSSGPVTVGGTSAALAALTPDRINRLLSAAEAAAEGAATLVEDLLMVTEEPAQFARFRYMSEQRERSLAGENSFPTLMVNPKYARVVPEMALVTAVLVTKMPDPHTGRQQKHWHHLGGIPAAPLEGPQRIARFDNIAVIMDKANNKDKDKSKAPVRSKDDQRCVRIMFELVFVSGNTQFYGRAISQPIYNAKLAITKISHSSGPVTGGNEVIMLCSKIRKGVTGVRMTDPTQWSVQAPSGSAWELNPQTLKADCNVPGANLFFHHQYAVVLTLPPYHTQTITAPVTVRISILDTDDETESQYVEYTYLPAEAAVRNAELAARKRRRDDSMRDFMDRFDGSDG

GST-Dm-Relish = target: T4, GST-Dm-Relish (Drosophila melanogaster, UniProt Q94527 99-473)
T4 sequence: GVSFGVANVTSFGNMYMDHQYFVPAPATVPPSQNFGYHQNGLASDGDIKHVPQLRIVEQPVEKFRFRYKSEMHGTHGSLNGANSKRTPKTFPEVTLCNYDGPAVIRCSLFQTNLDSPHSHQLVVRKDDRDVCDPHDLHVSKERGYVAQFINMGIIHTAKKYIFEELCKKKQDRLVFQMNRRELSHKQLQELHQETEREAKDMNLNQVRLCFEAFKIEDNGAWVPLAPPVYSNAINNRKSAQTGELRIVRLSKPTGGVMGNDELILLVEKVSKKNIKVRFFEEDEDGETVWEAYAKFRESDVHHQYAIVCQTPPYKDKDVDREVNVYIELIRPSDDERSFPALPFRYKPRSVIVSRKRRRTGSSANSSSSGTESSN

GST-Aq-NF-kB = target: T5, GST-Aq-NF-kB (Amphimedon queenslandica, UniProt A9Y5G7 2-389)
T5 sequence: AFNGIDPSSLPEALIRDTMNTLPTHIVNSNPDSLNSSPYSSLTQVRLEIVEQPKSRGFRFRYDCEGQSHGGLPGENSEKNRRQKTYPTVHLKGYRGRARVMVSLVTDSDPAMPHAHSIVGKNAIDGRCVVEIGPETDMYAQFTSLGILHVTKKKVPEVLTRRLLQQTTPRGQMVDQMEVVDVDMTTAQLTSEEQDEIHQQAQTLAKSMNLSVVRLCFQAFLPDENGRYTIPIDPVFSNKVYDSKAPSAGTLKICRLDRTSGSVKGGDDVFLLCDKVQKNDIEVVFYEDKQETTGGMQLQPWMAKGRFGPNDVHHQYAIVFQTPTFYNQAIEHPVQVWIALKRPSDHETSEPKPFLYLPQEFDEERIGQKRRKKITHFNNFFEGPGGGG

Row | Sequence | binding signal (GST-Ap-NF-kB RHD) | binding signal [1] | binding signal (GST-Co-NF-kB) | binding signal (GST-Dm-Relish) | binding signal (GST-Aq-NF-kB)
1 | CCGATTAACATCAACCACCCCCCTGATGTTAATCGGGTCTTGATTCGCTTGACGCTGCTG | 3.74 z-score | 2.31 z-score | 4.22 z-score | 4.6 z-score | 3.9 z-score
2 | CCGATTAACATCAAAATTCCCAATGATGTTAATCGGGTCTTGATTCGCTTGACGCTGCTG | 3.1 z-score | 4.95 z-score | 4.01 z-score | 5.17 z-score | 4.03 z-score
3 | CCGATTAACATCAAATTCCCGTATGATGTTAATCGGGTCTTGATTCGCTTGACGCTGCTG | 2.44 z-score | 4.38 z-score | 2.65 z-score | 3.19 z-score | 3.72 z-score
4 | CCGATTAACATCACCCAACCCCCTGATGTTAATCGGGTCTTGATTCGCTTGACGCTGCTG | 4.6 z-score | 2.94 z-score | 2.21 z-score | 4.3 z-score | 3.45 z-score
5 | CCGATTAACATCACTTTTTCCCATGATGTTAATCGGGTCTTGATTCGCTTGACGCTGCTG | 2.03 z-score | 3.6 z-score | 4.08 z-score | 1.51 z-score | 1.99 z-score
6 | CCGATTAACATCACGGGAATGCCTGATGTTAATCGGGTCTTGATTCGCTTGACGCTGCTG | 1.93 z-score | 2.46 z-score | 1.56 z-score | 3.11 z-score | 3.8 z-score
7 | CCGATTAACATCAAACAATTCCCTGATGTTAATCGGGTCTTGATTCGCTTGACGCTGCTG | 3.25 z-score | 5.26 z-score | 3.45 z-score | 1.6 z-score | 4.85 z-score
8 | CCGATTAACATCAAGGGGGTGACTGATGTTAATCGGGTCTTGATTCGCTTGACGCTGCTG | 4.68 z-score | 3.59 z-score | 3.04 z-score | 2.43 z-score | 4.26 z-score
9 | CCGATTAACATCAGTTCCCCCCATGATGTTAATCGGGTCTTGATTCGCTTGACGCTGCTG | 6.36 z-score | 4.32 z-score | 8.97 z-score | 3.62 z-score | 3.91 z-score
10 | CCGATTAACATCAAGAGACCCCCTGATGTTAATCGGGTCTTGATTCGCTTGACGCTGCTG | 5.03 z-score | 2.88 z-score | 2.08 z-score | 3.99 z-score | 3.76 z-score
11 | CCGATTAACATCACGGGACTCCCTGATGTTAATCGGGTCTTGATTCGCTTGACGCTGCTG | 5.53 z-score | 4.06 z-score | 1.53 z-score | 8.72 z-score | 5 z-score
12 | CCGATTAACATCAAAGAAATCCCTGATGTTAATCGGGTCTTGATTCGCTTGACGCTGCTG | 4.82 z-score | 4.34 z-score | 1.36 z-score | 6.17 z-score | 4.61 z-score
13 | CCGATTAACATCAGGGGGTACCCTGATGTTAATCGGGTCTTGATTCGCTTGACGCTGCTG | 7.79 z-score | 4.44 z-score | 4.14 z-score | 6.71 z-score | 6.6 z-score
14 | CCGATTAACATCAAGGGAATACCTGATGTTAATCGGGTCTTGATTCGCTTGACGCTGCTG | 4.61 z-score | 4.26 z-score | 2.25 z-score | 6.28 z-score | 5.48 z-score
15 | CCGATTAACATCACGCAACCCCCTGATGTTAATCGGGTCTTGATTCGCTTGACGCTGCTG | 5.37 z-score | 3.7 z-score | 2 z-score | 5.08 z-score | 3.89 z-score
16 | CCGATTAACATCAAATATACCCCTGATGTTAATCGGGTCTTGATTCGCTTGACGCTGCTG | 4.01 z-score | 3.4 z-score | 5.87 z-score | 2.64 z-score | 4.15 z-score
17 | CCGATTAACATCACAGGGAATTCTGATGTTAATCGGGTCTTGATTCGCTTGACGCTGCTG | 4.57 z-score | 5.56 z-score | 3.45 z-score | 3.71 z-score | 4.62 z-score
18 | CCGATTAACATCAGGGAGTTACCTGATGTTAATCGGGTCTTGATTCGCTTGACGCTGCTG | 4.03 z-score | 5.22 z-score | 2.38 z-score | 7.17 z-score | 7.22 z-score
19 | CCGATTAACATCAAGCAACCCCCTGATGTTAATCGGGTCTTGATTCGCTTGACGCTGCTG | 5.23 z-score | 3.34 z-score | 2.21 z-score | 5.19 z-score | 4.14 z-score
20 | CCGATTAACATCAGGGGGTAACCTGATGTTAATCGGGTCTTGATTCGCTTGACGCTGCTG | 6.07 z-score | 3.41 z-score | 5.91 z-score | 3.94 z-score | 5.48 z-score
21 | CCGATTAACATCAGGCTTCCCCCTGATGTTAATCGGGTCTTGATTCGCTTGACGCTGCTG | 5.74 z-score | 5.65 z-score | 6.8 z-score | 6.44 z-score | 5.57 z-score
22 | CCGATTAACATCAGGGACTCCCATGATGTTAATCGGGTCTTGATTCGCTTGACGCTGCTG | 5.29 z-score | 4.05 z-score | 1.08 z-score | 9.01 z-score | 4.46 z-score
23 | CCGATTAACATCAGGGGATGGGATGATGTTAATCGGGTCTTGATTCGCTTGACGCTGCTG | 3.51 z-score | 3.51 z-score | 2.16 z-score | 1.4 z-score | 2.91 z-score
24 | CCGATTAACATCACGGGATTTCCTGATGTTAATCGGGTCTTGATTCGCTTGACGCTGCTG | 4.81 z-score | 4.51 z-score | 1.37 z-score | 7.57 z-score | 6.62 z-score
25 | CCGATTAACATCAGGGATATTTATGATGTTAATCGGGTCTTGATTCGCTTGACGCTGCTG | 2.06 z-score | 2.7 z-score | 1.68 z-score | 2.57 z-score | 3.73 z-score
26 | CCGATTAACATCAGGGCAGCCCCTGATGTTAATCGGGTCTTGATTCGCTTGACGCTGCTG | 4.41 z-score | 4.88 z-score | 1.25 z-score | 4.16 z-score | 7.43 z-score
27 | CCGATTAACATCAGCGAATTCCCTGATGTTAATCGGGTCTTGATTCGCTTGACGCTGCTG | 3.47 z-score | 4.45 z-score | 2.15 z-score | 2.72 z-score | 3.61 z-score
